Test [1] in a line: Tanguay_ZF_120hpf_OTIC_legacy: (Legacy) Oregon State University Tanguay Lab 120 Hour Post-fertilization zebrafish Assay for Otic Vesicle Malformation (AID 2283639). The gist of the method: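 Brightfield scoring at 120 hpf, binary present/absent; DMSO negative control, 5uM trimethyltin chloride positive control. Static exposure at 28C, final DMSO 0.64% (vol/vol). Dead embryos not scored for malformation.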

The nature of test [2]: Tanguay_ZF_120hpf_PE_legacy: (Legacy) Oregon State University Tanguay Lab 120 Hour Post-fertilization zebrafish Assay for Pericardial Edema (AID 2283640). The essentials:
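Scoring was binary, by brightfield microscopy at 120 hpf, and skipped where mortality occurred. Wild-type embryos were kept under sealed, foil-covered static exposure at 28C in 0.64% (vol/vol) DMSO.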

A short description of test [3]: Tanguay_ZF_120hpf_BRAI_legacy: (Legacy) Oregon State University Tanguay Lab 120 Hour Post-fertilization zebrafish Assay for Brain Malformation (AID 2283641). The essentials:
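Binary brightfield scoring of brain malformation at 120 hpf in Tropical 5D larvae held under static exposure at 28C (0.64% v/v DMSO), non-mortality endpoints skipped if dead. Positive control: 5uM trimethyltin chloride; fit versus DMSO.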

A short description of test [4]: Tanguay_ZF_120hpf_SOMI_legacy: (Legacy) Oregon State University Tanguay Lab 120 Hour Post-fertilization zebrafish Assay for Somite Malformation (AID 2283647). The essentials: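 Binary somite-defect scoring at 120 hpf, omitted for embryos that died, in wild-type (Tropical 5D) zebrafish with chorion removed by pronase at 4 hpf; static exposure began 6 hpf, single embryos per well, 28C, 0.64% DMSO; fitted positive versus DMSO.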

Test [5] in a line: Tanguay_ZF_120hpf_PFIN_legacy: (Legacy) Oregon State University Tanguay Lab 120 Hour Post-fertilization zebrafish Assay for Pectoral Fin Malformation (AID 2283648).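 Further: each larva judged yes or no for fin defect by brightfield with dead larvae skipped.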 The gist of the method:
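Pectoral fin malformation was recorded as a binary endpoint at 120 hpf in wild-type Tropical 5D larvae, which had been dechorionated and exposed statically from 6 hpf at 28C in 0.64% DMSO. Dead embryos were excluded.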

Test [6] is described as follows: Tanguay_ZF_120hpf_CFIN_legacy: (Legacy) Oregon State University Tanguay Lab 120 Hour Post-fertilization zebrafish Assay for Caudal Fin Malformation (AID 2283649). The gist of the method:
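Binary brightfield scoring of caudal fin defects at 120 hpf after static, light-shielded exposure at 28C from 6 hpf. Tropical 5D embryos, chorion removed with pronase at 4 hpf, final DMSO 0.64%.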

Test [7] can be described thus: Tanguay_ZF_120hpf_PIG_legacy: (Legacy) Oregon State University Tanguay Lab 120 Hour Post-fertilization zebrafish Assay for Pigmentation Malformation (AID 2283650). The essentials: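 Pigment malformation recorded as a binary call at 120 hpf in zebrafish (Tropical 5D) exposed singly from 6 hpf after pronase dechorionation. Static, sealed, 28C exposure, 0.64% DMSO; mortality excludes scoring; positive-direction fit against DMSO.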

Test [8] can be described thus: Tanguay_ZF_120hpf_CIRC_legacy: (Legacy) Oregon State University Tanguay Lab 120 Hour Post-fertilization zebrafish Assay for Circulatory Malformation (AID 2283651). The gist of the method:
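Static exposure, 6–120 hpf, 28C, sealed and dark; one dechorionated 5D embryo/well; DMSO 0.64% v/v final. Binary circulation endpoint by brightfield; dead embryos not scored.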

Test [9] can be described thus: Tanguay_ZF_120hpf_SWIM_legacy: (Legacy) Oregon State University Tanguay Lab 120 Hour Post-fertilization zebrafish Assay for Swim Bladder Malformation (AID 2283654).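 Further: swim bladder malformation in each larva scored yes or no under brightfield.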 The gist of the method:
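Scoring is binary for swim bladder defects at 120 hpf, by brightfield inspection of zebrafish larvae. Embryos were exposed singly from 6 hpf after pronase dechorionation, at 28C with 0.64% DMSO; mortality excluded scoring.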

The nature of test [10]: Tanguay_ZF_120hpf_TRUN_legacy: (Legacy) Oregon State University Tanguay Lab 120 Hour Post-fertilization zebrafish Assay for Truncated Body (AID 2283655). The gist of the method:
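Binary presence/absence of truncated body is recorded at 120 hpf by brightfield, with non-mortality endpoints skipped after death. Exposure is static from 6 hpf in sealed dark plates at 28C, using dechorionated wild-type zebrafish, 0.64% DMSO.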

Test [11] can be described thus: Tanguay_ZF_120hpf_NC_legacy: (Legacy) Oregon State University Tanguay Lab 120 Hour Post-fertilization zebrafish Assay for Notochord and Tail Malformation (AID 2283656). The gist of the method:
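Binary notochord-distortion calls, made by brightfield inspection, form the read-out; activity is fitted in the positive direction against DMSO. Exposure ran statically from 6 to 120 hpf at 28C with 0.64% DMSO.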

The nature of test [12]: Tanguay_ZF_120hpf_TR_legacy: (Legacy) Oregon State University Tanguay Lab 120 Hour Post-fertilization zebrafish Assay for Touch Response (AID 2283667). The essentials:
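Binary touch-response endpoint in larvae at 120 hpf after static waterborne exposure from embryo stage (28°C, 0.64% DMSO vehicle, 5 uM trimethyltin chloride as positive control); embryos dead at 24 or 120 hpf excluded; fitted as gain versus DMSO.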

A short description of test [13]: Tanguay_ZF_120hpf_ActivityScore_legacy: (Legacy) Oregon State University Tanguay Lab 120 Hour Post-fertilization zebrafish Assay Score for Activity (AID 2283742). The gist of the method: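 Binary scoring of mortality and morphology by brightfield at 24 and 120 hpf, summarised into one activity score from 18 components relative to DMSO. Wild-type Tropical 5D zebrafish, chorion removed at 4 hpf, static exposure 6–120 hpf, 28 °C.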

Test [14] addresses human Thromboxane A2 Receptor (TXA2), TBXA2R (gene 6915) (UniProt P21731). The test is described as follows: NVS_GPCR_hTXA2: NovaScreen (NVS) G Protein-Coupled Receptor Assay for human Thromboxane A2 Receptor (TXA2) (AID 2283282).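 Further: actives reduce bound radioligand signal relative to DMSO baseline.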 The gist of the method: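 Human platelet membranes tested for radioligand displacement by filtration and scintillation counting 1 h post-dose. Screened in duplicate at 25 uM; activity fitted as signal loss relative to DMSO.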

For test [15], the target named is PGR (gene 5241) (UniProt P06401). The test is described as follows: TOX21_PR_BLA_Followup_Antagonist_ratio: Tox21 HEK293 Progesterone Receptor (PR) Antagonism Beta-lactamase Follow-Up Assay, Ratio (AID 2283934). The gist of the method:
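Read-out: blue/green beta-lactamase FRET ratio (cleaved ch2 over uncleaved ch1), fitted relative to DMSO baseline. Cells: PR-UAS-bla HEK293T, GAL4-UAS reporter, stimulated with 1 nM R5020 final; 16 hr compound exposure, 37C.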

For test [16] the target is unchanged. The test is described as follows: TOX21_PR_LUC_Followup_Antagonist: Tox21 HEK293 Progesterone Receptor (PR) Antagonism Luciferase Follow-Up Assay (AID 2283938).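 Further: curve fitted upward as signal gain over DMSO baseline despite antagonist label.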 The essentials: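 Luminescence from ONE-Glo was measured 30 min after reagent addition, following 16 h exposure of HEK293-PR-A-luc cells (3,000/well, plated 5 h earlier) to DMSO-dissolved compounds at 37C; DMSO served as baseline.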

For another test, the system named is IYD (gene 389434). The test is described as follows: CCTE_GLTED_hIYD: CCTE's human Iodotyrosine Deiodinase (xIYD) Inhibition Assay, Great Lakes Toxicology and Ecology Division (GLTED) Lab (AID 2284317).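 Further: cell-free human IYD enzyme made in baculovirus insect cells; iodide freed from monoiodotyrosine measured by cerium arsenite color change at 420 nm.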 The gist of the method: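 Cell-free; baculovirus/insect-cell hIYD + MIT substrate + chemical, 3 h. Dowex column cleanup, then Ce4+/As3+ Sandell-Kolthoff read at A420 nm. Triplicate plates; normalized to 3-nitro-L-tyrosine (positive) and DMSO/NaOH (solvent).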

Inconclusive results are not listed. Active and inactive are the calls of the source. How the source made its calls: active means hit-call score of the fitted dose curve at least 0.9, where 1 is the maximum; inconclusive means response in the unintended direction; inactive means score below 0.9.

Chain of PGR (gene 5241) (P06401 whole entry, looked up, the tested form may be a part): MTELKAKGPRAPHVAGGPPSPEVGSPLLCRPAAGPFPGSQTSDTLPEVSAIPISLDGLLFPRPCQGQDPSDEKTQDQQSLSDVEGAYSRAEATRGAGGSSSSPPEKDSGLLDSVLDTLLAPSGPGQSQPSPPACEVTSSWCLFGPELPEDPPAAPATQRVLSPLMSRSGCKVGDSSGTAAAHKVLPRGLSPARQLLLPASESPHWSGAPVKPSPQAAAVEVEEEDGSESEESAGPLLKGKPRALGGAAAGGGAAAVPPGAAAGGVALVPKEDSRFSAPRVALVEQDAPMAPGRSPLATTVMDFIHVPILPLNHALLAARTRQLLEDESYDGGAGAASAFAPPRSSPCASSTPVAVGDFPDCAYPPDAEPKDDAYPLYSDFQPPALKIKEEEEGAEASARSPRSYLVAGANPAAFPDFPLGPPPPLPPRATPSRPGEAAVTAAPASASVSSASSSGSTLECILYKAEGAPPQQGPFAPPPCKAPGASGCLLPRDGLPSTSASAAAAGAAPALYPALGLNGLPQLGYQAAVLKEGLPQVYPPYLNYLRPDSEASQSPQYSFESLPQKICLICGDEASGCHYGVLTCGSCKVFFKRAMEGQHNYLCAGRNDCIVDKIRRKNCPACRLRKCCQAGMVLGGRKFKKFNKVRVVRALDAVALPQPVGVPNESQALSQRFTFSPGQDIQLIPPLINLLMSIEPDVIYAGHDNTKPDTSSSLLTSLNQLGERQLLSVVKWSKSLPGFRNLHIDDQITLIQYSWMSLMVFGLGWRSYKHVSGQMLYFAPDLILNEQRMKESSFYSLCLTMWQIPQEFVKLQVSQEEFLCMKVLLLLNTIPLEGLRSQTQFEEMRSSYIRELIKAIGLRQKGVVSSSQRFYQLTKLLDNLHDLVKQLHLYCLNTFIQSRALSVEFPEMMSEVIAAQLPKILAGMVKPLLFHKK
Chain of human Thromboxane A2 Receptor (TXA2), TBXA2R (gene 6915) (P21731 whole entry, looked up): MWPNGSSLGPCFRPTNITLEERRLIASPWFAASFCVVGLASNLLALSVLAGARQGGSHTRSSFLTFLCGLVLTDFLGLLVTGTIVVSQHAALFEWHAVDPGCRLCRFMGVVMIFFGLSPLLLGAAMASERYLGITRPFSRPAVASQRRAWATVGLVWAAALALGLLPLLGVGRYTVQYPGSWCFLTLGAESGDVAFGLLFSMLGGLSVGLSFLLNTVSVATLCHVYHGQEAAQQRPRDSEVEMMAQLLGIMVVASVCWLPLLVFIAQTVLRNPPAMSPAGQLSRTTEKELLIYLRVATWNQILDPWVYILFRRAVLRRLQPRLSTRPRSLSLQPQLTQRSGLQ

On to `CCC(C)=NO`, for which the molecule was classed as inactive in test [1], in test [2], in test [3], in [4], in test [5] and in [6]. Besides, the molecule was classed as inactive in [7], in test [8], in [9], in test [10], in test [11] and in test [12]. The molecule was classed as inactive in test [13].
Consider `CCCCCCCCCC/C=C/C1CC(=O)OC1=O` (configuration not stated), for which the result in test [14] was inactive.
With `c1cc[c]([Bi]([c]2ccccc2)[c]2ccccc2)cc1`, in the test with PGR (gene 5241) [15], the half-maximal activity concentration (AC50) was 16.3 µM (active). Further, the molecule was classed as inactive with PGR (gene 5241) [16].
For the molecule `Cc1cc2nc3c(=O)[nH]c(=O)nc-3n(C[C@H](O)[C@H](O)[C@H](O)CO)c2cc1C`, the half-maximal activity concentration (AC50) with IYD (gene 389434) was 94.2 µM (active).

Source of the values: PubChem BioAssay (EPA / NIEHS).
